Measured values reported in PubChem BioAssay (NCATS).
Where “and” joins values, the source holds several entries; their conditions need not be identical. Equal values may be shown once. Values without a mark were called inactive. Results filed as inconclusive are left out. Where a call stands in place of a potency, no number is given. Calls of active or inactive are those of the source. Unless noted, the call rests on the fitted dose curve; in most records, active means well fitted curve in the direction sought with a large enough effect; inconclusive means small, poorly fitted or top-dose-only effect, or another doubt; inactive means no such curve, though single readings can be large; an effect the other way counts as inactive or inconclusive.

Legend:
[1] = biological target: Mitogen-activated protein kinase 10 (Mus musculus) (UniProt Q61831); test: JNK3 AlphaScreen Assay (AID 530; active means well fitted curve in either direction with a large enough effect, not every such curve was filed as active;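 further: kinase came from lysate of stimulated human HepG2 cells; signal reports phosphorylation of biotinylated GST-cJun 1-79 at Ser73 with 10 µM ATP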); conditions: JNK3 lysate, c-Jun phosphorylation; series mostly up to 57.1 µM
Method in brief: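 Kinase buffer: 20 mM Tris-HCl pH 7.6, 10 mM MgCl2, 1 mM DTT, 0.1 mM Na3VO4, 0.01% Tween-20; ATP 10 uM. Substrate biotin-GST-cJun(1-79), enzyme from activated HepG2 lysates. Detection by Ser73 phospho-antibody AlphaScreen.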

[2] = Cell Viability - N2a (AID 540); conditions: N2a mouse neuroblastoma cell viability; activity change, negative = cytotoxicity: at 92.2 µM (top of the series); further: nearly all actives have a fitted effect of over 45% in size; further: potency means the concentration at half of the fitted maximal effect
Method in brief: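 N2a mouse neuroblastoma, 1500 cells/well, 5 hr settle; compound 40 hr, 37 °C; CellTiter-Glo 20 min RT; luminescence; Hill-fit AC50.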

[3] = Cell Viability - NIH 3T3 (AID 541); conditions: NIH 3T3 cell viability, qHTS; activity change, negative = cytotoxicity: at 92.2 µM (top of the series);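 further: cells exposed to compound for 40 hours; nearly all actives have a fitted effect of over 25% in size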; further: potency means the concentration at half of the fitted maximal effect
Method in brief: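 qHTS format; 40 hr compound exposure, 37 °C; CellTiter-Glo luminescence (cellular ATP) read-out after 20 min at RT. Decrease in ATP = cytotoxicity; AC50 from standard Hill fit.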

[4] = Cell Viability - HUV-EC-C (AID 542); conditions: HUV-EC-C endothelial cell viability, qHTS; series mostly up to 92.2 µM;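 further: cells exposed to compound for 40 hours; nearly all actives have a fitted effect of over 35% in size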; further: potency means the concentration at half of the fitted maximal effect
Method in brief: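 Luminescent ATP read-out (CellTiter-Glo, 20 min room temperature) after 40 hr compound treatment of HUV-EC-C cells at 37 °C. Concentration-response data fitted with the standard Hill equation to give AC50; tamoxifen and doxorubicin served as positive controls.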

[5] = Cell Viability - H-4-II-E (AID 543); conditions: H-4-II-E rat hepatoma viability; series mostly up to 92.2 µM;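 further: cells exposed to compound for 40 hours; nearly all actives have a fitted effect of over 35% in size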; further: potency means the concentration at half of the fitted maximal effect
Method in brief: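 qHTS, rat hepatoma H-4-II-E, 1500 cells/well; 40 hr compound exposure, 37 °C; CellTiter-Glo ATP luminescence after 20 min RT; AC50 by standard Hill fit.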

[6] = Cell Viability - SH-SY5Y (AID 544); conditions: SH-SY5Y neuroblastoma cell viability; series mostly up to 92.2 µM;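 further: cells exposed to compound for 40 hours; nearly all actives have a fitted effect of over 55% in size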; further: potency means the concentration at half of the fitted maximal effect
Method in brief: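 SH-SY5Y, 1500 cells/well, 5 hr pre-incubation 37 °C; cpd 40 hr 37 °C; CellTiter-Glo 20 min RT; luminescence (ATP) read. qHTS concentration-response, Hill fit → AC50. Tamoxifen, doxorubicin as positive controls.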

[7] = Cell Viability - Renal Proximal Tubule (AID 545); conditions: renal proximal tubule cells viability; activity change, negative = cytotoxicity: at 91.7 µM (top of the series);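 further: cells exposed to compound for 40 hours; nearly all actives have a fitted effect of over 40% in size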; further: potency means the concentration at half of the fitted maximal effect
Method in brief: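 Rat kidney proximal tubule cells, freshly isolated; 1000 cells/well, 5 hr settle, compound 40 hr 37 °C. CellTiter-Glo 20 min RT, luminescence read. AC50 by standard Hill fit.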

[8] = biological target: Glucocorticoid receptor (Homo sapiens) (UniProt P04150); test: GR-EFC Redistribution (AID 451; calls by dose curve; further: potency means the concentration at half of the fitted maximal effect); conditions: CHO-K1 GR-EFC translocation, beta-gal luminescence, 2 h
Sequence of Glucocorticoid receptor (Homo sapiens) (P04150 whole entry, looked up, the tested form may be a part): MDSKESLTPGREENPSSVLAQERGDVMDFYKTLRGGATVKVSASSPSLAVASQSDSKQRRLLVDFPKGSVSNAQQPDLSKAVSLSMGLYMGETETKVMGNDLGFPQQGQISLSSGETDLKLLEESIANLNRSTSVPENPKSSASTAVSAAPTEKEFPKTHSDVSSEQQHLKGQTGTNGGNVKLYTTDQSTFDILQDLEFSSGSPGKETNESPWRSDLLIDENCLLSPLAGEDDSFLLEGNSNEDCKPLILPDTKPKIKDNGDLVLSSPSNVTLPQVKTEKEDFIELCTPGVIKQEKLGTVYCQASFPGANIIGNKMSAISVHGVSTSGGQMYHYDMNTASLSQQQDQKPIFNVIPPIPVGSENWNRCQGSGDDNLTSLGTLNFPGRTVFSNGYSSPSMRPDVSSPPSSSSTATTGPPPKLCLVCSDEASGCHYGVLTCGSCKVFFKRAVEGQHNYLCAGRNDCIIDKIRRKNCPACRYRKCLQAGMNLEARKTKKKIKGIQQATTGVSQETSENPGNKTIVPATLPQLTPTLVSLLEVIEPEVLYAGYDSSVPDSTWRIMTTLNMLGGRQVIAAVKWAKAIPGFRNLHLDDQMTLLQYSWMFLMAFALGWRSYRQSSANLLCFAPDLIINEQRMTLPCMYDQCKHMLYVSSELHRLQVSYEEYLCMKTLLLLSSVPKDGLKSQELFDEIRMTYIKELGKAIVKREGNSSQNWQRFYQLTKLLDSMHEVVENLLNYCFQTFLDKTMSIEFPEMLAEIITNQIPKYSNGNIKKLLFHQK
Method in brief: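 Translocation of GR-ED fusion to nuclear EA restores b-gal, read by luminescence after 1 h room-temperature detection. Engineered CHO-K1 biosensor cells, 1,000/well, exposed 2 h at 37 C to titrations up to 46 uM final.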

## Oc1cc(Cl)c(Cl)cc1Cl
[1]
  outcome: inactive
[2]
  Potency: 25.1 µM (active)
[3]
  Potency: inactive
[4]
  Potency: inactive
[5]
  Potency: inactive
[6]
  Potency: inactive
[7]
  Potency: inactive

## O=Cc1ccco1
[2]
  Potency: inactive
[3]
  Potency: inactive
[4]
  Potency: inactive
[5]
  Potency: inactive
[6]
  Potency: inactive
[7]
  Potency: inactive

## O=C1C2CC=CCC2C(=O)N1SC(Cl)(Cl)Cl (configuration not stated)
[2]
  Potency: 20 µM (active) and 10 µM (active)
[3]
  Potency: 5.01 µM (active) and 2 µM (active)
[4]
  Potency: 50.1 µM (active) and 25.1 µM (active)
[5]
  Potency: 7.94 µM (active) and 6.31 µM (active)
[6]
  Potency: 2 µM (active) and 1 µM (active)
[7]
  Potency: 3.98 µM (active) and 3.16 µM (active)

## C=CCN=C=S
[1]
  outcome: inactive
[2]
  Potency: inactive
[3]
  Potency: inactive
[4]
  Potency: inactive
[5]
  Potency: inactive
[6]
  Potency: inactive
[7]
  Potency: inactive

## CC(C)CCON=O
[1]
  outcome: inactive
[2]
  Potency: inactive
[3]
  Potency: inactive
[4]
  Potency: inactive
[5]
  Potency: inactive
[6]
  Potency: inactive
[7]
  Potency: inactive

## COc1ccc2c(c1OC)C(=O)OC2C1c2cc3c(cc2CCN1C)OCO3 (configuration not stated)
[2]
  Potency: inactive
[3]
  Potency: inactive
[4]
  Potency: inactive
[5]
  Potency: inactive
[6]
  Potency: inactive
[7]
  Potency: inactive

## CCCCCl
[2]
  Potency: inactive
[3]
  Potency: inactive
[4]
  Potency: inactive
[5]
  Potency: inactive
[6]
  Potency: inactive
[7]
  Potency: inactive

## [O]=[Cd]
[2]
  Potency: inactive
[3]
  Potency: inactive
[4]
  Potency: inactive
[5]
  Potency: inactive
[6]
  Potency: inactive
[7]
  Potency: inactive

## O=[N+]([O-])c1ccc(F)c([N+](=O)[O-])c1
[3]
  activity change, negative = cytotoxicity: -151% (active)
[4]
  Potency: inactive
[6]
  Potency: 25.1 µM (active)

## ClCC1CO1 (configuration not stated)
[1]
  outcome: inactive
[2]
  Potency: inactive
[3]
  Potency: inactive
[4]
  Potency: inactive
[5]
  Potency: inactive
[6]
  Potency: inactive
[7]
  Potency: inactive

## ClC(Cl)(Cl)Cl
[1]
  outcome: inactive
[2]
  Potency: inactive
[3]
  Potency: inactive
[4]
  Potency: inactive
[5]
  Potency: inactive
[6]
  Potency: inactive
[7]
  Potency: inactive

## C[C@H]1CC[C@@H]2[C@@H](C)[C@H]3[C@H](C[C@H]4[C@@H]5CC=C6CC(O[C@@H]7O[C@H](CO)[C@H](O)[C@H](O[C@@H]8O[C@H](CO)[C@@H](O)[C@H](O)[C@H]8O)[C@H]7O[C@H]7O[C@@H](C)[C@H](O)[C@@H](O)[C@H]7O)CC[C@]6(C)[C@H]5CC[C@]34C)N2C1 (some centres not stated)
[1]
  outcome: inactive
[2]
  Potency: 31.6 µM (active)
[3]
  Potency: 31.6 µM (active)
[4]
  Potency: 31.6 µM (active)
[5]
  Potency: 31.6 µM (active)
[6]
  Potency: 31.6 µM (active)
[7]
  activity change, negative = cytotoxicity: -101% (active)

## Cc1cc(C)cc(C(=O)OC2C[C@H]3CC[C@@H](C2)N3C)c1 (some centres not stated)
[8]
  Potency: > 46 µM
[1]
  outcome: inactive

## O=C/C=C/c1ccccc1
[2]
  Potency: inactive
[3]
  Potency: 12.6 µM (active)
[4]
  Potency: inactive
[5]
  Potency: inactive
[6]
  Potency: inactive
[7]
  Potency: inactive

## c1ccc2c(c1)[I+]c1ccccc1-2
[8]
  Potency: > 46 µM
[1]
  outcome: inactive

## ClC=C(Cl)Cl
[1]
  outcome: inactive
[2]
  Potency: inactive
[3]
  Potency: inactive
[4]
  Potency: inactive
[5]
  Potency: inactive
[6]
  Potency: inactive
[7]
  Potency: inactive

## O=CC=O
[1]
  outcome: inactive
[2]
  Potency: inactive
[3]
  Potency: 12.6 µM (active)
[4]
  Potency: inactive
[5]
  Potency: inactive
[7]
  Potency: inactive

## [Cl-].[Cl-].[Hg+2]
[2]
  Potency: 31.6 µM (active)
[3]
  Potency: 15.8 µM (active)
[4]
  Potency: 10 µM (active)
[5]
  Potency: 20 µM (active)
[6]
  Potency: 0.158 µM (active)
[7]
  Potency: 316 nM (active)

## O=C(O)C(Cl)(Cl)Cl
[2]
  Potency: inactive
[3]
  Potency: inactive
[4]
  Potency: inactive
[5]
  Potency: inactive
[6]
  Potency: inactive
[7]
  Potency: inactive

## C[C@]12CCC(=O)C[C@@H]1CC[C@@H]1[C@@H]2CC[C@]2(C)[C@@H](O)CC[C@@H]12
[1]
  outcome: inactive
[2]
  Potency: inactive
[3]
  Potency: inactive
[4]
  Potency: inactive
[6]
  Potency: inactive
[7]
  Potency: inactive

## [O]=[Cr](=[O])([OH])[O][Cr](=[O])(=[O])[OH]
[2]
  Potency: 39.8 µM (active) and 25.1 µM (active)
  activity change, negative = cytotoxicity: -124% (active)
[3]
  Potency: 15.8 µM (active)
  activity change, negative = cytotoxicity: -141% (active) and -151% (active)
[4]
  Potency: 3.98 µM (active) and 20 µM (active) and 5.01 µM (active)
[6]
  Potency: 316 nM (active) and 15.8 µM (active) and 3.98 µM (active)
[7]
  Potency: 2.51 µM (active) and 7.94 µM (active) and 501 nM (active)

## S=C=S
[1]
  outcome: inactive
[2]
  Potency: inactive
[3]
  Potency: inactive
[4]
  Potency: inactive
[5]
  Potency: inactive
[6]
  Potency: inactive
[7]
  Potency: inactive

## N[C@@H](Cn1oc(=O)[nH]c1=O)C(=O)O
[8]
  Potency: > 46 µM
[1]
  outcome: inactive

## CC(C)Nc1ccc(Nc2ccccc2)cc1
[2]
  activity change, negative = cytotoxicity: -116% (active)
[3]
  activity change, negative = cytotoxicity: -150% (active)
[4]
  Potency: 12.6 µM (active)
[5]
  Potency: 25.1 µM (active)
[6]
  Potency: 10 µM (active)
